This note sets out measurements from PubChem BioAssay (Tox21).

Structures are written as SMILES. Values joined by “and” are separate entries in the source; they are usually repeats but may differ in a detail not shown here. Identical values can stand only once. Inconclusive results are not listed. Some compounds were tested as several samples or in several runs, with calls that do not always agree. Active and inactive are the calls of the source. The call rests on the fitted dose curve; in most records, active means well fitted curve in the direction sought with a large enough effect in the repeat runs; inconclusive means weak or mixed curves; inactive means no such curve, though single readings can be large; an effect the other way counts as inactive or inconclusive.

The nature of test [1]: qHTS RealTime-Glo MT Cell Viability Assay in HEK293 cells - 16 hour (AID 1224872). Further: nearly all actives have a fitted effect of over 50% in size. Further: potency means the concentration at half of the fitted maximal effect. A digest of the protocol: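 Cells + reagent dispensed (600 cells/well, HEK293) → 5 h at 37 C/5% CO2 → 23 nL compound in DMSO pinned → 40 h at 37 C → luminescence read at 0, 8, 16, 24, 32, 40 h.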
(In qHTS, concentration-response curves come from the screen itself.)

Test [2] is described as follows: qHTS RealTime-Glo MT Cell Viability Assay in HepG2 cells - 8 hour (AID 1224873). Further: nearly all actives have a fitted effect of over 55% in size. Further: potency means the concentration at half of the fitted maximal effect. A digest of the protocol:
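HepG2 cells (600/well) mixed with RealTime-Glo MT reagent, settled 5 h at 37 C/5% CO2 before compound addition. Nonlytic NanoLuc luminescence from viable-cell prosubstrate reduction read repeatedly during 40 h treatment at 37 C.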

Test [3] is described as follows: qHTS RealTime-Glo MT Cell Viability Assay in HEK293 cells - 40 hour (AID 1224874). Further: nearly all actives have a fitted effect of over 50% in size. Further: potency means the concentration at half of the fitted maximal effect. The following applies: RealTime-Glo luminescence; max response: stronger effect = lower value. The gist of the method:
(§1)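 Kinetic, non-lysing viability readout. Seed HEK293 (600/well) with reagent, incubate 5 h at 37 C/5% CO2, pin 23 nL compound in DMSO, incubate at 37 C, read luminescence at 0, 8, 16, 24, 32, 40 h.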

A short description of test [4]: A CellTox Green Cytotoxicity Assay to monitor cytotoxicity in HEK293 cells - 24 hour (AID 1224875). Further: nearly all actives have a fitted effect of over 45% in size. Further: potency means the concentration at half of the fitted maximal effect. A digest of the protocol:
(§2)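 Real-time, in one plate: 600 HEK293 cells/well with dead-cell DNA dye, pinned compound after 5 h, 37 C incubation over 40 h; viable cells give no appreciable fluorescence.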

Test [5] can be described thus: A CellTox Green Cytotoxicity Assay to monitor cytotoxicity in HepG2 cells - 16 hour (AID 1224876). Further: nearly all actives have a fitted effect of over 45% in size. Further: potency means the concentration at half of the fitted maximal effect. The gist of the method: (§3)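 Cytotoxicity was tracked as dead-cell DNA fluorescence in HepG2 cells treated with test compounds at 37 C; each time-point value comes from one kinetic series spanning 0, 8, 16, 24, 32 and 40 h.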
Test [6] can be described thus: qHTS RealTime-Glo MT Cell Viability Assay in HepG2 cells - 32 hour (AID 1224877). Further: nearly all actives have a fitted effect of over 55% in size. Further: potency means the concentration at half of the fitted maximal effect. The gist of the method:
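Real-time, nonlytic viability: 600 HepG2 cells/well mixed with NanoLuc enzyme plus prosubstrate; 5 h settle, compound (DMSO) added by pintool; luminescence monitored over 40 h at 37 C.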

Test [7] in a line: A CellTox Green Cytotoxicity Assay to monitor cytotoxicity in HepG2 cells - 24 hour (AID 1224878). Further: nearly all actives have a fitted effect of over 45% in size. Further: potency means the concentration at half of the fitted maximal effect. A digest of the protocol: as §3
Test [8] in a line: A CellTox Green Cytotoxicity Assay to monitor cytotoxicity in HepG2 cells - 40 hour (AID 1224879). Further: nearly all actives have a fitted effect of over 40% in size. Further: potency means the concentration at half of the fitted maximal effect. A digest of the protocol:
as §3

Test [9] can be described thus: qHTS RealTime-Glo MT Cell Viability Assay in HEK293 cells - 0 hour (AID 1224880). Further: top concentration of the series differs between compounds; nearly all actives have a fitted effect of over 45% in size. A digest of the protocol: as §1
Test [10] can be described thus: A CellTox Green Cytotoxicity Assay to monitor cytotoxicity in HEK293 cells - 32 hour (AID 1224881). Further: nearly all actives have a fitted effect of over 40% in size. Further: potency means the concentration at half of the fitted maximal effect. The gist of the method: as §2
On the % scale 0 is the no-effect control and ±100 the full control effect.

Turning to `CN1CCC[C@H]1c1cccnc1`, the Potency entry in test [1], in test [2], in test [4], in [5], in test [6] and in test [7] was “inactive” throughout. For the same compound, the Potency result in [8], in [9] and in test [10] was “inactive” in each case. The max response in [3] is -1.49% (inactive) and 19.5% (inactive) and 2.35% (inactive).
With `CC(=O)C(=O)O`, the Potency result in test [1], in test [2], in test [4], in test [5], in [6] and in [7] was “inactive” throughout. In addition, the Potency entry in [8], in [9] and in [10] was “inactive” throughout. In addition, the max response in [3] was -1.91% (inactive) and -9.51% (inactive) and -2.01% (inactive).
As to `CCCCOC(=O)c1ccc(O)cc1`, the Potency was 24.8 µM (active) and inactive in test [1]; 24.8 µM (active) and 21.9 µM (active) in [3]. Further, the Potency entry in test [2], in test [4], in [5], in test [6], in [7] and in test [8] was “inactive” throughout. Moreover, the Potency entry in test [9] and in test [10] was “inactive” each time.
Turning to `CCOc1ccc(NC(C)=O)cc1`, the Potency result in test [1], in [2], in test [4], in [5], in test [6] and in test [7] was “inactive” in each case. Further, the Potency result in test [8], in test [9] and in [10] was “inactive” in each case. Besides, in test [3], the Potency was 21.9 µM (active). Further, in test [3], the max response is 2.25% (inactive) and 1.74% (inactive).
With `O=CC(=O)c1ccccc1`, the Potency result in [1], in [2], in test [4], in [5], in test [6] and in test [7] was “inactive” each time. The Potency entry in [8] and in test [9] was “inactive” throughout. In test [3], the max response is 13% (inactive).
Take `Cc1ncc([N+](=O)[O-])n1CCO`: the Potency result in test [1], in test [2], in test [4], in test [5], in test [6] and in test [7] was “inactive” in each case. In addition, the Potency entry in [8], in test [9] and in test [10] was “inactive” in each case. For the same compound, the max response in test [3] was 2.44% (inactive) and 13.2% (inactive) and 5.09% (inactive).
As to `CN(C)CCOC(c1ccccc1)c1ccccc1`, the Potency result in test [1], in [2], in test [4], in test [5], in test [6] and in test [7] was “inactive” throughout. The Potency result in test [8], in test [9] and in [10] was “inactive” throughout. In test [3], the max response is -18.9% (inactive) and -8.63% (inactive) and 0.403% (inactive).
Turning to `CCCCCCCCCCCC[N+](C)(C)Cc1ccccc1`, the Potency in test [1] was 24.1 µM (active) and 23.8 µM (active) and 8.49 µM (active); in [2], 48 µM (active) and 53.2 µM (active) and 26.8 µM (active); in [3], 1.91 µM (active) and 2.12 µM (active) and 1.9 µM (active); in [4] it was 42.8 µM (active) and 47.4 µM (active) and 23.9 µM (active); in test [5], 21.5 µM (active) and 26.7 µM (active) and 19 µM (active); in test [6], 9.58 µM (active) and 18.9 µM (active) and 6.74 µM (active). For the same compound, the Potency in [7] is 19.1 µM (active) and 23.8 µM (active) and 10.7 µM (active); in test [8], 13.5 µM (active) and 18.9 µM (active) and 8.49 µM (active); in test [10] it was 38.1 µM (active) and 29.9 µM (active) and 23.9 µM (active). In addition, the Potency entry in [9] was “inactive”.
Regarding `C=C(C)C(=O)OCC(C)O` (centres undefined), the Potency entry in [1], in [2], in [4], in [5], in test [6] and in test [7] was “inactive” each time. Moreover, the Potency result in [8], in test [9] and in test [10] was “inactive” in each case. In [3], the max response is 1.34% (inactive) and 8.53% (inactive) and -3.84% (inactive).
Take `CC(C)C(=O)Nc1ccc([N+](=O)[O-])c(C(F)(F)F)c1`: the Potency in test [1] is 20 µM (active) and 19.5 µM (active) and 10.7 µM (active); in test [3], 11.3 µM (active) and 21.9 µM (active) and 9.52 µM (active). The Potency result in [2], in [4], in [5], in test [6], in test [7] and in test [8] was “inactive” each time. The Potency entry in [9] and in [10] was “inactive” throughout.
Regarding `Cc1ncc([N+](=O)[O-])n1C`, the Potency result in [1], in test [2], in test [4], in test [5], in test [6] and in [7] was “inactive” throughout. Moreover, the Potency result in test [8], in test [9] and in test [10] was “inactive” each time. The max response in [3] is 6.42% (inactive) and -0.882% (inactive) and 0.401% (inactive).
Consider `C[C@](N)(Cc1ccc(O)c(O)c1)C(=O)O`, for which the Potency entry in test [1], in test [2], in [4], in test [5], in test [6] and in test [7] was “inactive” in each case. The Potency entry in test [8], in test [9] and in test [10] was “inactive” each time. Moreover, the max response in [3] was -19.7% (inactive) and -21.3% (inactive) and 9.87% (inactive).
As for `O=C(O)CC(O)C(=O)O` (centres undefined), the Potency entry in test [1], in test [2], in test [4], in [5], in test [6] and in [7] was “inactive” in each case. Also, the Potency entry in test [8], in [9] and in test [10] was “inactive” each time. For the same compound, the max response in [3] is -23.9% (inactive) and -4.53% (inactive) and 7.17% (inactive).
As to `CCCCCCCC(=O)OCC(COC(=O)CCCCCCC)OC(=O)CCCCCCC`, the Potency result in test [1], in [2], in [4], in [5], in [6] and in test [7] was “inactive” throughout. Moreover, the Potency entry in test [8], in test [9] and in test [10] was “inactive” in each case. Also, the max response in test [3] was 4.45% (inactive) and -0.248% (inactive) and 1.22% (inactive).
Regarding `CN1CCc2cccc3c2[C@H]1Cc1ccc(O)c(O)c1-3`, the Potency in test [1] was 15.7 µM (active) and 10.3 µM (active); in [2], 49.5 µM (active); in test [3] it was 15.7 µM (active) and 10.3 µM (active) and 21.3 µM (active); in [6], 49.5 µM (active) and 16.3 µM (active); in test [10], 55.5 µM (active) and inactive. In addition, the Potency result in test [4], in test [5], in test [7] and in test [9] was “inactive” throughout.
